Screening data as filed in PubChem.
Sampled rows, rich in hits. Any-hit rate of the full collection: about 1.6%.
KCNQ2 block = rat KCNQ2 potassium channel inhibitors, primary screen, cell-based, CHO-K1, FluxOR thallium flux, B-score; Potassium voltage-gated channel subfamily KQT member 2 (Rattus norvegicus), O88943; B-score at 10 µM; hit rate 1.1% among 310,000; AID 2156, 2009; 20 min; active compounds read low;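 active = fluorescence ratio B-score at most minus 3 library SDs, with starting brightness B-score within 2 library SDs, cut at about -5.5 in these data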
Target sequence (O88943 whole entry, looked up): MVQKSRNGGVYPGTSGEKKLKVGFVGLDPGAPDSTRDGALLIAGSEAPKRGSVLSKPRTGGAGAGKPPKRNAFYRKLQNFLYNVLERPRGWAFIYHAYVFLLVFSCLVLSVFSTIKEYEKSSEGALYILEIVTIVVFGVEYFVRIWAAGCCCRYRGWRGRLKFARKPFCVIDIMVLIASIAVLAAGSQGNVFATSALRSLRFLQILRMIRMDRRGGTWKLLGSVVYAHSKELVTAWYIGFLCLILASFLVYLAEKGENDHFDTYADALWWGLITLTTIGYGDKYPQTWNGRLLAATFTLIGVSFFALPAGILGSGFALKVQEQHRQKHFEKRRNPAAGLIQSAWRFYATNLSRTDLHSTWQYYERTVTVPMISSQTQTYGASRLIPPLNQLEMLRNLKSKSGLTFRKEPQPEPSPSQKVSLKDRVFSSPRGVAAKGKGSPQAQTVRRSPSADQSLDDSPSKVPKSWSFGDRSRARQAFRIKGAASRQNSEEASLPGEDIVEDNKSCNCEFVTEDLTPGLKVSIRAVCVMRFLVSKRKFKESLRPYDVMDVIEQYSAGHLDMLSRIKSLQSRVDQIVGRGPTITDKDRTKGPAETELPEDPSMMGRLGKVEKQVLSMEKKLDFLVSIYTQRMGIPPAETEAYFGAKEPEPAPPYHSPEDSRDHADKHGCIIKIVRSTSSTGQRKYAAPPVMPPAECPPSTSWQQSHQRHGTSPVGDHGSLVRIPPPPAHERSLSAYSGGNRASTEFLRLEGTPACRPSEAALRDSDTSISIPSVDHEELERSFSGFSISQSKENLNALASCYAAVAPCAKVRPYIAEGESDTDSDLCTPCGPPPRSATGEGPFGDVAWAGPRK
KCNQ2 pot = potentiators of rat KCNQ2 potassium channel; B-score at 10 µM; Potassium voltage-gated channel subfamily KQT member 2 (Rattus norvegicus), O88943; CHO-K1 KCNQ2, FluxOR thallium flux fluorescence; active compounds read high; hit rate 0.54% among 310,000;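 active = fluorescence ratio B-score at least 3 SD of library B-scores, with initial fluorescence B-score within 3 of them, cut at about 5.3 in these data; same plate scores as AID 2156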;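 also: B-score of peak minus minimum over baseline fluorescence ratio after K+ and Tl+ stimulus; positive B-score means potentiation of KCNQ2 with more thallium influx and brighter signal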
The depositor's hits bear a star; i = inactive; . = not tested or not shown.

SMILES	KCNQ2 block	KCNQ2 pot
COc1ccc(CCN(C)C2CCCN(S(=O)(=O)c3ccccc3F)C2)cc1OC (configuration not stated)	i	.
CCNC(=O)c1ccccc1SCc1ccccc1	-7.4*	-7.4
O=C1CC(=C(c2ccccc2)c2ccccc2)C(=O)N1CCN1CCN(c2cccc(Cl)c2)CC1	-5.6*	-5.6
COc1ccc(CN(C(=O)CSc2nnc(-c3ccccc3C)o2)c2ccc(F)cc2)cc1	-6.4*	-6.4
Cn1c(-c2cccc3ccccc23)n[nH]c1=S	i	0.27
CC(C)C[C@H](NC(=O)C1CC(=O)N(c2ccc3c(c2)OCO3)C1)C(=O)NC1CCCCC1 (some centres not stated)	i	0.3
COc1ccc(CCNc2nc(-c3ccc(F)cc3)c(CC(=O)O)s2)cc1OC	i	.
CCCCN(C)CCn1c(=S)[nH]c2cc(OCC)c(OCC)cc2c1=O	i	5.4*
CCCN1CCN(CCNC(=O)Nc2cc(C)ccc2C)CC1	i	.
Cc1ccc(-c2cc(C(F)F)n3ncc(C(=O)N4CCN(c5ccccn5)CC4)c3n2)cc1	-5.7*	-5.7
Cc1ccc(-c2cccc(CN3CCN(C4CCN(C(C)C)CC4)C(CCO)C3)c2)o1 (configuration not stated)	i	0.58
Oc1ccccc1Nc1nc(NCc2ccccc2)c2ccccc2n1	i	.
COC(=O)c1cn(NC(=O)Cc2cccc(OC)c2)c(=O)c2ccccc12	i	7.2*
COc1ccc(-n2cc(-c3ccccc3)c3c(NN4CCOCC4)ncnc32)cc1	-5.6*	-5.6
CCOc1ccc(Nc2ccnc3cc(Cl)ccc23)cc1	i	.
O=C1CCCC(O)=C1C(C#Cc1ccccc1)C1=C(O)CCCC1=O	-6.5*	-6.5
COCCn1c(C)cc(C(=O)CSc2nc(C)cc(C)c2C#N)c1C	i	.
Cc1cccc(N(Cc2ccccc2)C(=O)CSC(C)C(=O)Nc2cc(C)on2)c1 (configuration not stated)	i	.
O=C(CSc1nnc(COc2ccc(F)cc2)o1)N1CCCCC1	i	0.66
Cc1ccc2nc(SCC(=O)Nc3cccc(S(=O)(=O)NC4=NCCCCC4)c3)[nH]c2c1	i	0.55
Cc1ccc(S(=O)(=O)N[C@H](C(=O)OCC(=O)N2N=C(c3ccc(Cl)cc3)CC2c2ccco2)C(C)C)cc1 (some centres not stated)	-6.1*	-6.1
CC(C)=N/N=C1/NC(=O)C(CC(=O)Nc2cc(Cl)ccc2C)S1 (configuration not stated)	i	5.8*
CC1CCCCC1NC(=O)CSc1nnc(COc2ccc(Cl)cc2)o1 (configuration not stated)	i	.
C/C1=C\CCC2C(/C=C(\C)CC1)OC(=O)C2CN1CCCCC1 (configuration not stated)	i	0.03
CN(Cc1ccccc1)C(=O)c1nc2ccccn2c1CN1CCc2sccc2C1	-5.9*	-5.9
SMILES	KCNQ2 block	KCNQ2 pot
CCNc1nc(NC(C)C)nc(SCCOc2ccc(C)cc2)n1	-5.6*	-5.6
Brc1csc(/C=N/Nc2nc3ccccc3s2)c1	i	0.57
Cc1nn(C)cc1/C=C1\SC(=S)NC1=O	i	0.35
Cc1nc(SC(C(=O)c2ccccc2)c2ccccc2)nc2ccccc12 (configuration not stated)	i	.
Cc1nn(C)cc1S(=O)(=O)N1CCN(c2ccccc2F)CC1	i	0.22
CC(C)c1ccc(NC(=S)NC2CCCCCC2)cc1	i	.
Cc1ccc(S(=O)(=O)N2CCN(C(=O)CN3C(=O)NC4(CCCC4)C3=O)CC2)c(C)c1	i	.
Cc1cc(C)n(-c2nc3ccccc3c(=O)n2OCC(=O)N(C)C)n1	i	0.04
COc1ccc(CN(C(=O)CSc2nnc(-c3c[nH]c4ccccc34)o2)c2ccc(F)cc2)cc1OC	-7*	-7
CCOc1cc(N2CCOCC2)c(OCC)cc1NC(=O)CN1CCC(Cc2ccccc2)CC1	i	6.1*
CC1CN(C(=O)N2c3ccccc3Sc3ccccc32)CC(C)O1 (configuration not stated)	-6.2*	-6.2
CN(C)c1cccc(C(=O)OC(C(=O)Nc2ccc(Cl)cc2C(F)(F)F)c2ccccc2)c1 (configuration not stated)	-8*	-8
CCOc1ccc(C(=O)N2CCN(c3cccc(C)c3C)CC2)cc1	-5.8*	-5.8
NC(=S)NN=C(Cc1ccccc1)Cc1ccccc1	-5.6*	-5.6
CCOc1cc(S(=O)(=O)n2cc(-c3ccc(F)cc3)c(N)n2)cc(OCC)c1OCC	i	.
Cc1sc2ncnc(N3CCC(C(=O)N(CC(C)C)c4nc5ccccc5s4)CC3)c2c1C	-6.2*	-6.2
CCOC(=O)C(C)(C)N(Cc1ccccc1C)S(=O)(=O)c1ccc(Cl)c([N+](=O)[O-])c1	-7.2*	-7.2
Cc1c(Nc2ncccc2C(=O)O)cccc1C(F)(F)F	i	0.81
Cc1ccc2c(c1)CCCN2C(=O)CSc1ccccc1	i	.
CC(=O)c1c(C)oc2ccc(NS(=O)(=O)c3ccc(C)cc3)cc12	i	0.34
O=C(NCc1ccc(Cl)cc1)c1ccccc1CCc1ccccc1	i	4.1
COc1cccc(N2C(=NC(=O)CCc3ccccc3)SC3CS(=O)(=O)CC32)c1 (configuration not stated)	i	.
Cc1cc(C)nc(N/N=C/C2=C(O)CC(c3ccccc3)CC2=O)n1 (configuration not stated)	i	0.29
Oc1ccc(Br)cc1C=Nc1ccc(Cl)cc1	i	2.2
CCC(CC)C1C(C#N)=C(N)Oc2cc(C)oc(=O)c21 (configuration not stated)	i	0.34
SMILES	KCNQ2 block	KCNQ2 pot
CCc1cc2c(COC(=O)c3cccc(NS(C)(=O)=O)c3)cc(=O)oc2cc1O	i	0.52
CCOC(=O)CSc1nc2sc(C)c(C)c2c(=O)[nH]1	i	1.1
N/C(=N\OC(=O)COc1ccc(Br)cc1)c1ccncc1	i	0.68
COCc1cc(C)nc(SCC[N+](C)(C)CC(=O)c2ccccc2)c1C#N	i	.
C=CCn1c(SCC(=O)NCCOC)nc2scc(-c3ccco3)c2c1=O	i	.
CC(C)C(C(=O)NC1CCCC1)N(CC1CCCO1)C(=O)CNS(=O)(=O)c1ccc(F)cc1 (configuration not stated)	i	.
C(=N\NC(=Nc1ccccc1)c1ccccn1)/c1ccccn1	i	.
O=C(Nc1ccc(C(=O)O)cc1)/C(=C\c1ccccc1)NC(=O)c1ccco1	i	0.24
Cc1ccc(C2=Nc3ccccc3N(C(=O)c3ccccc3)C(C)C2)cc1 (configuration not stated)	i	.
CCOC(=O)N1CCC(N2CCCC(CO)(Cc3cccc(Cl)c3)C2)CC1 (configuration not stated)	i	.
CCC(C)n1c(/C=C/c2ccccc2)nc2ccccc21 (configuration not stated)	-5.7*	-5.7
COc1ccc(Cl)cc1/C=N/NC(=O)c1c(-c2ccccc2)noc1C	-6.2*	-6.2
COc1ccc(-c2csc(NC(=S)NC(=O)c3cccs3)n2)cc1OC	i	3.2
Cc1c(C)c2ccc(OC(C)C(=O)NCCCN3CCOCC3)c(C)c2oc1=O (configuration not stated)	i	0.08
CCOc1ccc(C(=O)NCCN2CCCCC2)c(OCC)c1	i	0.72
O=C(NCCCn1ccnc1)C(=O)c1c[nH]c2ccccc12	i	.
